Test results from PubChem BioAssay.
Activity calls are given as the source filed them.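 Rule for the calls, unless noted: active = visual image review flags a hit and inhibition of aggregation exceeds 20%; inconclusive = visual hit but inhibition at or below 20%; inactive = no hit on visual image review.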

Experiments:
[1] = inhibitors of TNFa-induced NFkB p65 translocation, primary screen, imaging, HUVEC, MLSMR starter and 10KST1 sets (AID 438;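 active = inhibition above 20% together with a positive visual image hit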;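 note: compound added about 3h40 before a 20 min TNFalpha stimulation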;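 for inhibition: signal is the nuclear over cytoplasmic p65 intensity ratio per well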); conditions: HUVEC TNFa-induced p65 nuclear translocation; cell count: measured here: nuclei count (cytotoxicity indicator), at 2.08 µM; inhibition: at 2 µM, stronger effect = higher value, 0% TNFa-plus-vehicle, 100% no-TNFa wells
[2] = reduction of polyQ htt aggregates in cells – imaging, exon1htt(103Q)mCFP cells, high-content imaging, primary screen (AID 483); conditions: exon1htt(103Q)mCFP cell line, aggregate imaging, at 2 µM; inhibition of aggregation: stronger effect = higher value; nuclei count: measured here: cell count, toxicity;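 note: compound exposure lasted 3 days before fixation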;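 for nuclei count: percent of the per-plate median nuclei count of sample wells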
[3] = endothelial E-selectin expression blockers – imaging, HUVEC, immunofluorescence, MLSMR starter and 10KST1 sets, primary screen (AID 487;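 active = visually confirmed hit in the image check and inhibition above 20%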;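 for inhibition: signal is fraction of cell area covered by stained E-selectin grains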;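 for nuclei count: 100% = median nuclei count of all wells on the same plate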); conditions: HUVEC TNFalpha-induced E-selectin immunofluorescence imaging, at 2 µM; inhibition: stronger effect = higher value; nuclei count: measured here: cell number, toxicity
[4] = target: Voltage-gated potassium channel subunit beta-2 (Rattus norvegicus) (UniProt P62483); experiment: inhibitors of rat Kvbeta2 reductase activity – biochemical, NADPH fluorescence, primary screen (AID 622;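 active = fluorescence slope higher than the sample average by over 3 SD, cut at about -0.22 in these data, passing the limit was not always enough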;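 note: slope of raw intensity against log time taken from 70 to 1610 s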); conditions: recombinant KvBeta, 4-cyanobenzaldehyde reduction, at 10 µM, stronger effect = higher value
Chain of Voltage-gated potassium channel subunit beta-2 (Rattus norvegicus) (P62483 whole entry, looked up): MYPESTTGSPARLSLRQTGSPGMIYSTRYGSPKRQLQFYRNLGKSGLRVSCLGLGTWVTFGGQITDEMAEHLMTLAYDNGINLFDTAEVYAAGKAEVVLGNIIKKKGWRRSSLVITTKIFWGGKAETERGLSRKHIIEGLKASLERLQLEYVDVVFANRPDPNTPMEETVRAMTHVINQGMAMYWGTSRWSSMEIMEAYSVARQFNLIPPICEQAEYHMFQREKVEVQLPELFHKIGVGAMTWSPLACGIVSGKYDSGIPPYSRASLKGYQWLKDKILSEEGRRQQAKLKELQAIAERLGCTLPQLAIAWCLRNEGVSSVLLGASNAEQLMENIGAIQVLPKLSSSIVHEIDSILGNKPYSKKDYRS

[5] = target: Voltage-gated potassium channel subunit beta-2 (Rattus norvegicus) (UniProt P62483); experiment: enhancers of rat Kvbeta2 NADPH turnover – biochemical, NADPH fluorescence, primary screen (AID 623;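 active = NADPH fluorescence slope more negative than the mean of all samples by about 3 SD, 99.7% confidence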;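 note: fluorescence intensity change per second fitted from 20 to 320 s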); conditions: Recombinant KvBeta, NADPH fluorescence decrease slope, 10 min; at 10 µM; stronger effect = lower value
[6] = target: Alpha-2C adrenergic receptor (Homo sapiens) (UniProt P18825); experiment: compounds altering alpha2C-coupled GIRK flux – cell-based, HEK293 alpha2C/GIRK1/2, thallium flux, primary screen (AID 624;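 active = fluorescence slope after compound addition differing from the mean of all screened samples at 99.7% confidence, in either direction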;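 note: slope of fluorescence ratio to pre-addition baseline per second over 15 to 24 s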); conditions: thallium flux BTC fluorescence, at 10 µM, actives lie on both sides
Chain of Alpha-2C adrenergic receptor (Homo sapiens) (P18825 whole entry, looked up): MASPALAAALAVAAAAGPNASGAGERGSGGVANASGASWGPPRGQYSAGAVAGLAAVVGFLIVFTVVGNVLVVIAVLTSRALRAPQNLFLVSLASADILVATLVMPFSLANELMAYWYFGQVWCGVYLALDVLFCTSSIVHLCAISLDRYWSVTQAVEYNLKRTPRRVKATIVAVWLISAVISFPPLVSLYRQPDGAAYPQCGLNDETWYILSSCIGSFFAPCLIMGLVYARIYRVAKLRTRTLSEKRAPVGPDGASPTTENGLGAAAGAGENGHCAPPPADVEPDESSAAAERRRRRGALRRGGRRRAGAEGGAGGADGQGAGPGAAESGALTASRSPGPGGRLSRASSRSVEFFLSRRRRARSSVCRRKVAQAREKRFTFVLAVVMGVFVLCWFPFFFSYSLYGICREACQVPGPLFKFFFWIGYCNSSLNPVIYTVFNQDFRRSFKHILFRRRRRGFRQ

[7] = blockers of RIG-like receptor reporter activation – cell-based, Sendai virus stimulus, luciferase, 10K MLSCN set, TLR/RLR signaling modifier project, primary screen (AID 602276;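 active = inhibition at or above 50% at 10 µM; inactive = inhibition below 50%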;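 note: firefly luciferase from ISG56 promoter only with Renilla not read in this screen; 0% = Sendai virus plus DMSO and 100% = medium plus DMSO without virus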); conditions: HEK293 RL24 IRF3 luciferase reporter, at 10 µM, stronger effect = higher value
[8] = TLR3 IRF3 reporter activation blockers – cell-based, poly I:C stimulus, luciferase, 10K MLSCN set, primary screen (AID 602277;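 active = inhibition of the reporter signal at or above 50%; inactive = inhibition below 50%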); conditions: HEK293-TLR3 RL24 IRF3 luciferase reporter, at 10 µM, stronger effect = higher value

Structure (SMILES)	cell count [1]	inhibition [1]	inhibition of aggregation [2]	nuclei count [2] [%]	inhibition [3]	nuclei count [3] [%]	fluorescence slope [4]	NADPH fluorescence slope [5]	slope [6]	inhibition [7]	inhibition [8]
COc1nc(Oc2ccc(=O)n(C)n2)nc(N(C)C)n1	420	1% (inactive)	-5.2% (inactive)	116	-52.1% (inactive)	110	-0.357 (inactive)	-1.9e-05 (inactive)	0.00579 (inactive)	6.15% (inactive)	12% (inactive)
O=c1c2[nH]c3cccc(Cl)c3c2ncn1CCN1CCCCC1	300	-2.8% (inactive)	-4.9% (inactive)	89	-0.5% (inactive)	106	-0.618 (inactive)	-2.5e-05 (inactive)	0.00476 (inactive)	16.5% (inactive)	27.2% (inactive)
CCOc1ccccc1Nc1nnc(SCC(=O)N2CCCC2)s1	655	1% (inactive)	12.1% (inactive)	106	-65.3% (inactive)	100	-0.609 (inactive)	1.4e-05 (inactive)	0.00607 (inactive)	4.86% (inactive)	12.3% (inactive)
O=C(N1CCN(c2ccccc2F)CC1)C12CC3CC(CC(C3)C1)C2	242	3.4% (inactive)	-2.5% (inactive)	99.4	17.9% (inactive)	95	-0.387 (inactive)	2.5e-05 (inactive)	0.00709 (inactive)	7.35% (inactive)	14.4% (inactive)
Nc1nc(Nc2ccc(Cl)cc2Cl)nc(C(F)(F)F)n1	348	0.6% (inactive)	-0.7% (inactive)	96.9	-19.5% (inactive)	105	-0.348 (inactive)	-1.8e-06 (inactive)	0.00538 (inactive)	-32.5% (inactive)	-84.9% (inactive)
Cn1c(=O)[nH]c(=O)c2c1nc(N1CCc3ccccc3C1)n2CCSc1nc2ccccc2s1	404	4.7% (inactive)	4.4% (inactive)	105	-34.8% (inactive)	118	-0.502 (inactive)	-4.2e-05 (inactive)	0.00385 (inactive)	19.3% (inactive)	23% (inactive)
Nc1nc(CSc2nc3ccccc3[nH]2)nc(N2CCOCC2)n1	675	-17.6% (inactive)	-0.7% (inactive)	87.9	-51% (inactive)	111	-0.449 (inactive)	-3.7e-05 (inactive)	0.00382 (inactive)	3.37% (inactive)	18.9% (inactive)
C=CCNC(=O)C1CC(=O)N(c2ccc(OCC(=O)Nc3ccc(OC)cc3)cc2)C1 (stereo unspecified)	393	0.7% (inactive)	7.7% (inactive)	104	-93.7% (inactive)	128	-0.339 (inactive)	-4.8e-05 (inactive)	0.00432 (inactive)	5.59% (inactive)	5.9% (inactive)
CCn1c(SCc2cc(=O)[nH]c3ccccc23)nc2c1c(=O)n(C)c(=O)n2C	350	1% (inactive)	-9.3% (inactive)	93.3	-38.3% (inactive)	99.2	-0.336 (inactive)	-3.5e-05 (inactive)	0.00504 (inactive)	4.21% (inactive)	14.7% (inactive)
O=C(Cn1c(C(=O)NCC2CCCO2)cc2sccc21)c1ccccc1 (stereo unspecified)	280	-13.4% (inactive)	20.2% (inactive)	80	-77.7% (inactive)	99.3	-0.611 (inactive)	5.3e-06 (inactive)	0.00924 (inactive)	5.12% (inactive)	4.66% (inactive)
Cc1[nH]n(C(N)=S)c(=O)c1C(c1ccccc1)C(C#N)C#N (stereo unspecified)	694	9.6% (inactive)	-2.9% (inactive)	107	32.6% (inactive)	99.1	-0.38 (inactive)	5.1e-06 (inactive)	0.00522 (inactive)	-11.3% (inactive)	-18% (inactive)
COc1ccccc1S(=O)(=O)Cc1ccc(C(=O)N2CCOCC2)o1	528	-7.1% (inactive)	29% (inactive)	86.6	-67.1% (inactive)	107	-0.428 (inactive)	-5.8e-05 (inactive)	0.00635 (inactive)	1.72% (inactive)	33.5% (inactive)
NC(=O)CSCc1ccc(Br)cc1	313	8.3% (inactive)	12.7% (inactive)	91.7	-103% (inactive)	105	-0.579 (inactive)	-5e-05 (inactive)	0.00494 (inactive)	11.5% (inactive)	13.5% (inactive)
CS(=O)(=O)N(CC(=O)Nc1cccc(F)c1)Cc1ccccc1	381	-0.2% (inactive)	2.5% (inactive)	107	-19.3% (inactive)	106	-0.467 (inactive)	-3.7e-05 (inactive)	0.00637 (inactive)	5.19% (inactive)	30.7% (inactive)
O=C1COc2ccc(C(=O)COC(=O)CCc3ccc(S(=O)(=O)N4CCOCC4)cc3)cc2N1	410	-1.9% (inactive)	12.6% (inactive)	90.4	-119% (inactive)	104	-0.37 (inactive)	-5.9e-05 (inactive)	0.00618 (inactive)	4.84% (inactive)	23.5% (inactive)
CCc1c(C(=O)Nc2ncn(Cc3cccc(C)c3)n2)csc1C	630	1.2% (inactive)	2% (inactive)	97.3	-66.7% (inactive)	110	-0.343 (inactive)	-4.3e-05 (inactive)	0.00495 (inactive)	7.43% (inactive)	15.5% (inactive)
CCOC(=O)c1cccc(NC(=O)CSc2nnc(C3CCCCC3)n2C)c1	291	-10.5% (inactive)	7.3% (inactive)	117	18% (inactive)	113	-0.586 (inactive)	-3.6e-05 (inactive)	0.00599 (inactive)	12.9% (inactive)	17.5% (inactive)
O=C(Nc1cccc(F)c1)c1cccc(S(=O)(=O)N2CCOCC2)c1	566	3% (inactive)	-14% (inactive)	94.3	-38.9% (inactive)	92.1	-0.504 (inactive)	-5.2e-05 (inactive)	0.00763 (inactive)	10.5% (inactive)	98.3% (active)
Cc1csc(NC(=O)CCS(=O)(=O)c2ccc(Br)cc2)n1	721	0% (inactive)	-30.9% (inactive)	91.7	5.7% (inactive)	115	-0.609 (inactive)	1.8e-05 (inactive)	0.00541 (inactive)	-20.4% (inactive)	-7.68% (inactive)
CC(C)N(O)C(=O)NC(C)(C)C	496	9.4% (inactive)	-1.8% (inactive)	106	42.3% (inactive)	103	-0.494 (inactive)	-2.2e-05 (inactive)	0.00463 (inactive)	17.4% (inactive)	15% (inactive)
Cc1ccc(-c2nnc(SC(C)C#N)n2N)cc1 (stereo unspecified)	516	-3.8% (inactive)	-0.7% (inactive)	95.1	-93.5% (inactive)	137	-0.587 (inactive)	-3.8e-05 (inactive)	0.00692 (inactive)	10.4% (inactive)	19% (inactive)
CCOC(=O)c1oc2c(CN3CCN(C)CC3)c(O)ccc2c(=O)c1-c1ccccc1OC	463	2.1% (inactive)	-44.9% (inactive)	86.2	-59% (inactive)	103	-0.61 (inactive)	8.1e-06 (inactive)	0.00673 (inactive)	9.7% (inactive)	20.2% (inactive)
CC(=O)Nc1ccccc1-c1nc2ccc(C(=O)N3CCN(c4ccccc4)CC3)cc2[nH]c1=O	617	14.7% (inactive)	-6.6% (inactive)	96.8	-3.1% (inactive)	110	-0.489 (inactive)	-4.7e-05 (inactive)	0.00656 (inactive)	5.92% (inactive)	-0.673% (inactive)
CS(=O)(=O)NCc1ccc(C(=O)NCc2ccccc2)cc1	640	3.3% (inactive)	0% (inactive)	104	-19.7% (inactive)	109	-0.415 (inactive)	-3.9e-05 (inactive)	0.003 (inactive)	-0.454% (inactive)	5.61% (inactive)
Cc1cc(C)nc(NS(=O)(=O)c2ccc(NC(=O)Cn3c(=O)oc4ccccc43)cc2)n1	490	0.5% (inactive)	26% (inactive)	63.8	-31.3% (inactive)	122	-0.577 (inactive)	-4.3e-06 (inactive)	0.00665 (inactive)	9.3% (inactive)	25.4% (inactive)
C=CCSc1nnc(-c2cccnc2)o1	566	8.2% (inactive)	13.3% (inactive)	94.4	19.1% (inactive)	78.2	-0.539 (inactive)	-5.1e-05 (inactive)	0.00706 (inactive)	1.31% (inactive)	-8.9% (inactive)
